High-throughput results as filed in PubChem BioAssay.
Shown are actives, neighbours in structure and some others; about 8.9% of the full set was active somewhere.
SW480 rerep: A quantitative high throughput screen for small molecules that induce DNA re-replication in SW480 colon adenocarcinoma cells; SW480 DNA re-replication, Hoechst DNA content imaging, 48 h; Potency, µM (series often up to 46.1 µM), usual class: activators; 1.8% of 340,000 active; AID 624297, 2012; also: nearly all actives have a fitted effect of over 55% in size
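Hoechst fluorescence of nuclei (405 nm excitation, 500-530 nm emission) measured by plate-scanning imager after 48 hr compound exposure at 37 C; re-replication scored as increased number of nuclei with elevated intensity.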
KB-3-1 cytotox: qHTS assay for MDR1-selective chemotherapeutics: Primary screen using the parental adenocarcinoma cell KB-3-1 | KB-3-1 viability, CellTiter-Glo ATP luminescence, 72 h | Potency, µM (series often up to 46.1 µM), hits mostly cytotoxic | 1.4% of 400,000 active; also: nearly all actives have a fitted effect of over 60% in size
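Parental KB-3-1 adenocarcinoma cells in phenol-red-free DMEM with 10% FBS were pin-treated with compounds at several concentrations, incubated 72 h at 37 °C, and viability read by CellTiter-Glo luminescence; concentration-effect curves were fitted after normalization.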
D3 antag: qHTS of D3 Dopamine Receptor Antagonist: qHTS; D(3) dopamine receptor (Homo sapiens), P35462; D3R cells, DiscoveRx beta-arrestin luminescence, antagonist mode; stronger effect = lower value; max response, negative = inhibition, %; 2.5% of 360,000 active; AID 652054, 2013; in the data active = max response below about -50%; inconclusive = no clear call, values can overlap the other calls
Target sequence (P35462 whole entry, looked up): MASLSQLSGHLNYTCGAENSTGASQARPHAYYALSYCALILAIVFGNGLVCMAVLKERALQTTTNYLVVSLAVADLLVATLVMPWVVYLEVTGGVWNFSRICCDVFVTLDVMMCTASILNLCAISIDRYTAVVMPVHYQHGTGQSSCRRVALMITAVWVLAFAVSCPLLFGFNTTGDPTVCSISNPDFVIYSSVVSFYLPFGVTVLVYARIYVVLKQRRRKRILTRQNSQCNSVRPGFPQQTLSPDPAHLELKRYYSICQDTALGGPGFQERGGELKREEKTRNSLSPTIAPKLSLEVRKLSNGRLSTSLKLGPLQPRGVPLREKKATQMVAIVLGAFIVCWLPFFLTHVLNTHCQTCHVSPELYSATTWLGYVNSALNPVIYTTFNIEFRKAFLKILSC
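Cells plated overnight at 1500 cells/well, then exposed to library compounds with dopamine controls for 90 minutes at 37 degrees C. DiscoveRx reagent added for 30–60 minutes at room temperature; luminescence read, quantitative HTS format.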
MCF10A rereplic: A quantitative high throughput screen for small molecules that induce DNA re-replication in MCF 10a normal breast cells. MCF 10A DNA re-replication, Hoechst nuclear intensity, 48 h. Potency, µM (doses to about 46.1 µM), actives largely listed as activators. 2.9% of 350,000 active. AID 624296, 2012; also: nearly all actives have a fitted effect of over 50% in size
KB-V1 cytotox: qHTS assay for MDR1-selective chemotherapeutics: Primary screen using the drug-selected MDR subline cells KB-V1 | 3.4% of 400,000 active | Potency, µM (titrated, usually from 46.1 µM), hits mostly cytotoxic | KB-V1 MDR cells viability, CellTiter-Glo, 72 h; also: nearly all actives have a fitted effect of over 60% in size
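Cells of the MDR subline KB-V1 are plated, dosed with compound at multiple concentrations, and incubated 72 h at 37 degrees C; CellTiter-Glo is then added and luminescence read after 10 min.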
DRD3 agonist: qHTS of D3 Dopamine Receptor Agonist: qHTS; D3R DiscoveRx beta-arrestin cells, luminescence, 90 min; max activation, %; 0.58% of 410,000 active; in the data active = max activation above about 30%
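Agonist mode: compounds and dopamine controls were applied to plated cells for 90 min at 37 degrees C after an overnight attachment at 1500 cells/well. Luminescent read-out followed 30 - 60 minutes at room temperature with DiscoveRx detection reagent.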
Each line names hits and unclear results; the compound was inactive in the other large screens. Unless noted, calls follow the shape of the dose curve; as a rule, active = well fitted curve in the direction sought with a large enough effect; inconclusive = small, poorly fitted or top-dose-only effect, or another doubt; inactive = no such curve, though single readings can be large; an effect the other way counts as inactive or inconclusive.

Cc1cc(Br)ccc1OCCNCc1ccccc1	D3 antag -70, MCF10A rereplic inconclusive
CS(=O)(=O)c1ccc(C(=O)Nc2ccc(N3CCCC3)cc2)c(Cl)c1	none
CCN(c1ccccc1)S(=O)(=O)c1nnc(NC(=O)CC(C)C)s1	D3 antag -66
CCOC(=O)c1sc(NC(=O)CSc2n[nH]c(-c3ccccc3)n2)c(C#N)c1C	MCF10A rereplic 8.2µM, KB-V1 cytotox inconclusive
N#Cc1c(-c2ccc(F)cc2)cc(-c2cccs2)nc1SCC(=O)O	SW480 rerep inconclusive, D3 antag inconclusive, MCF10A rereplic 23µM
O=C(NCc1ccc(F)cc1)c1ccc(CSCc2cccc(Cl)c2)o1	none (no result: SW480 rerep, D3 antag, MCF10A rereplic)
CCOc1ccccc1NC(=O)N1CCc2c(sc3c2CCCC3)C1c1ccccc1 (configuration not stated)	none (no result: SW480 rerep, D3 antag, MCF10A rereplic)
Cc1ccc(-c2cc(C(=O)N/N=C/c3ccccc3)n[nH]2)o1	none
O=C(NCC1CCCO1)c1cnn2c(C(F)F)cc(C3CC3)nc12 (configuration not stated)	KB-V1 cytotox 6.51µM
CN1CCN(C(=O)CSc2nc(-c3cccs3)cc(-c3cccs3)c2C#N)CC1	SW480 rerep inconclusive, KB-3-1 cytotox inconclusive, MCF10A rereplic 21µM, KB-V1 cytotox inconclusive
CN1CCN(C(=O)Nc2cccc(-c3ccccc3)c2)CC1	SW480 rerep 16µM, MCF10A rereplic inconclusive
Cc1sc(N/N=C/c2ccco2)nc1-c1ccccc1	none
COc1ccc(C(=O)NCc2c(C)nn(Cc3ccccc3)c2C)cc1S(=O)(=O)N1CCOCC1	SW480 rerep inconclusive, KB-3-1 cytotox 6.5µM, MCF10A rereplic 15µM
COc1cccc(OCCOCC(O)CN2CCN(Cc3ccc(Cl)cc3)CC2)c1 (configuration not stated)	MCF10A rereplic inconclusive
Cc1cc2c(N=O)c(NO)ccc2[nH]1	SW480 rerep 4.1µM, KB-3-1 cytotox inconclusive, MCF10A rereplic inconclusive, KB-V1 cytotox 4.1µM
Cc1ccc(S(=O)(=O)NCC(=O)NCC(=O)N(C)Cc2ccc(Br)s2)cc1C	KB-V1 cytotox inconclusive (no result: SW480 rerep, MCF10A rereplic)
CCN(CC)S(=O)(=O)c1ccc(N2CCOCC2)c(NC(=O)c2nn(C(C)C)c(=O)c3ccccc23)c1	KB-V1 cytotox inconclusive (no result: SW480 rerep, MCF10A rereplic)
O=c1c2sc3ccccc3c2n(Cc2cccc(C(F)(F)F)c2)c(=O)n1Cc1ccco1	none (no result: SW480 rerep, D3 antag, MCF10A rereplic)
COc1ccc(-n2c(-c3ccccc3)c[n+]3c2CCC3)cc1	KB-3-1 cytotox 4.1µM
COc1cc2[nH]c(=S)nc(NCCc3ccc(C)cc3)c2cc1OC	SW480 rerep inconclusive, MCF10A rereplic 23µM
C[n+]1ccnc2ccccc21	KB-3-1 cytotox 4.1µM, KB-V1 cytotox 10µM (no result: SW480 rerep, D3 antag, MCF10A rereplic, DRD3 agonist)
Cc1cc(/C=N/n2c(COc3ccccc3C)nc3ccccc3c2=O)c(O)c([N+](=O)[O-])c1	SW480 rerep 13µM
COc1ccc(-n2c(-c3ccc(Br)cc3)nc(=S)c3c2CCCC3)cc1	KB-3-1 cytotox inconclusive, KB-V1 cytotox inconclusive
O=C(Nc1nc(-c2ccccc2)cs1)c1ccc(=O)[nH]c1	KB-3-1 cytotox inconclusive, KB-V1 cytotox 18µM
CC1CN(S(=O)(=O)c2cc(C(=O)NCc3ccncc3)ccc2Cl)CC(C)O1 (configuration not stated)	none
Cc1ccc(SC[C@H](c2ccccc2)N2CCN(CCc3ccccc3)CCC2=O)cc1	MCF10A rereplic 8.2µM
COc1ccc(-c2cn3cc(Br)cnc3n2)cc1	SW480 rerep inconclusive, KB-3-1 cytotox 13µM, KB-V1 cytotox 10µM
O=C(NC1CCCCC1)C(c1ccncc1)N(Cc1ccc(F)cc1)C(=O)c1ccccn1 (configuration not stated)	KB-V1 cytotox inconclusive
N#C/C(=N\Nc1ccc(S(=O)(=O)N2CCOCC2)cc1)C(N)=S	D3 antag inconclusive
COc1ccccc1-c1cc(C(=O)Nc2c(C)nn(Cc3ccc(Cl)cc3)c2C)no1	KB-3-1 cytotox inconclusive (no result: SW480 rerep, D3 antag, MCF10A rereplic)
